# Source: PubChem
# Only a sample is shown.
# aSyn 5UTR act = Activators working through SNCA 5'UTR binding (MLPCN). activity score, % (tested at 7.5 µM), hits read low. alpha-synuclein 5'UTR reporter, activators screen. 7.1% of 300,000 active; in the data active = activity score below about -60%
# An asterisk follows results filed as active.
SMILES,aSyn 5UTR act
O=C(O)c1ccc(-c2noc(-c3cccc(F)c3)n2)cc1,-96*
O=c1c2ccccc2nnn1CSc1ccc2c(c1)OCCO2,-145*
Cc1cccc(CN2C(=O)N/C(=C/c3ccc(C)s3)C2=O)c1,-88*
O=C(COC(=O)c1ccccc1Nc1ccc(SC(F)F)cc1)NCc1ccco1,-91*
Cc1ccccc1C(=O)Nc1ccc(Cl)cn1,-114*
COc1cc(/C=C(\C#N)C(=O)N2CCOCC2)ccc1OCc1ccccc1,-120*
Cc1cc(N2CCCC2)c(F)cc1/C=C\[N+](=O)[O-],-79*
Nc1nc(SCC(=O)Nc2ccc(OCc3ccccc3)cc2)n[nH]1,-84*
Cc1cc(/C=N/n2cnnc2)c(C)n1-c1ccc(OCc2ccccc2F)cc1,-82*
O=C(N/N=C/c1cccnc1)c1ccc(NC(=O)C(c2ccccc2)c2ccccc2)cc1,111
Cc1cccc(C(=O)N=c2sccn2C)c1[N+](=O)[O-],-133*
O=C(NC(=S)Nc1cccnc1Cl)c1ccc(Cl)cc1,-154*
CC(C)c1ccc(OCc2ccc(C(=O)O)o2)cc1,-94*
Cc1ccccc1NC(=O)COc1ccc2c(c1)OC(C)(C)CC2=O,-88*
O=C(Nc1nc(-c2ccccc2)cs1)c1ccccc1NS(=O)(=O)c1ccc(F)cc1,63
Cc1ccc(O)c(N/C=C/C(=O)c2ccc(F)cc2)c1,-259*
Cc1ccc(N2C(=O)CC(Sc3nc(C)cc(C)n3)C2=O)cc1 (configuration not stated),-63*
O=c1c2c3c(sc2nc2n1N=C(c1cccs1)CS2)CCCC3,-166*
O=C(Nc1nc(-c2ccccc2)cs1)c1cccs1,-144*
CC(=O)Nc1nc(-c2ccc3c(c2)CCN3S(C)(=O)=O)cs1,-207*
Cc1cccnc1NC(=O)Nc1cccc(Cl)c1,-186*
O=C1Nc2cc(C(=O)NCCCN3CCCC3)ccc2S/C1=C/c1ccccc1F,-106*
CCOC(=O)CN1C(=O)S/C(=C/c2ccc3c(c2)n(C)c(=O)n3C)C1=O,-155*
CCC(=O)Nc1ccc(C(=O)N/N=C/c2ccccc2[N+](=O)[O-])cc1,-81*
O=C(Nc1nc2ccc(S(=O)(=O)N3CCCC3)cc2s1)C1CCCCC1,72
SMILES,aSyn 5UTR act
O=C(NCC(=O)N1CCN(c2ncccn2)CC1)c1cccs1,-66*
Oc1c(N=Nc2ccccc2)sc2ccccc12,-192*
N#Cc1c(/N=C/c2ccc(-c3ccccc3C(=O)O)o2)sc2c1CCCC2,-78*
Cc1nc(-c2ccc(Cl)cc2)sc1C1(C)CC(c2cccc(F)c2)=NO1 (configuration not stated),-67*
Cc1ccc(NC(=O)c2ccc3snnc3c2)cc1C,-165*
Cc1ccc(-c2cn3c(n2)SCC3)cc1,-144*
CC(=O)Nc1cccc(OCC(=O)Nc2ccc(F)cc2)c1,-78*
Clc1ccc(SCc2nc3ccccc3[nH]2)cc1,-112*
COc1ccccc1OCC(=O)N/N=C/c1c(O)ccc2ccccc12,60
O=C(Nc1nc2ccccc2s1)c1ccc(F)cc1,-89*
Cc1ccc(S(=O)(=O)c2ccc([N+](=O)[O-])cn2)cc1,-73*
Cn1cc(Cl)c(C(=O)Nc2nc3ccc([N+](=O)[O-])cc3s2)n1,-68*
O=C(c1ccc(-c2cccc(Cl)c2Cl)o1)N1CCOCC1,-133*
CC(=O)Oc1cc(O)c2c(=O)c(OC(C)=O)c(-c3ccc(OC(C)=O)c(OC(C)=O)c3)oc2c1,-116*
Cc1ccc2nc(-c3ccc(NC(=O)CN4CCN(c5ccccn5)CC4)cc3)sc2c1,-146*
O=C(c1ccc(F)cc1)c1ccc(N2CCCCC2)cc1,-145*
CCOc1ccc(NC2=C(OC)C(=O)c3ccccc3C2=O)cc1,-94*
CCC(=O)Nc1cc(NC(=O)CSc2ncc(-c3ccc(F)cc3)n2Cc2ccco2)ccc1C,-226*
Cc1cc(C)nc(NC(=O)/C=C/c2ccc3c(c2)OCO3)c1,-207*
